Assay outcomes deposited in PubChem BioAssay by several laboratories.
Shown are actives, neighbours in structure and some others; about 5.1% of the full set was active somewhere.
RAM inhibit: inhibitors of the yeast RAM network; S. cerevisiae dse1pr::URA3 reporter, 5-FOA growth OD615, 2 d; analog-sensitive cbk1-as2 kinase mutant strain; inhibition, % at 50 µM; 190,000 compounds, 1.8% hits;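 active = inhibition above a set limit, 3 SD over mean compound inhibition, cut at about 8.4% in these data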;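 also: 0% = DMSO-only wells with no growth and 100% = 10 µM 1-NA-PP1 full growth; inhibition rescues growth on 5-FOA so higher OD means more RAM inhibition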
S1P3 antag: antagonists of human S1P3 receptor; CHO S1P3 NFAT-BLA reporter, FRET fluorescence, antagonist mode; AID 485; 170,000 compounds, 0.27% hits; inhibition, % at 4.98 µM; Q99500;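 active = inhibition above the plate cutoff, the mean inhibition of test wells on that plate plus 3 SD, cut at about 28% in these data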;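 also: cells challenged with S1P at its EC80 of 0.8 µM; blue over green emission ratio from cleaved BLA substrate after 4 h stimulation; 0% = S1P-stimulated wells and 100% = unstimulated DMSO-only wells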
ROMK mod: modulates human ROMK potassium channel activity; AID 1918; B-score at 10 µM; Tet-inducible ROMK, thallium flux fluorescence; actives lie on both sides; 130,000 compounds, 2% hits; P48048;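 active = signal ratio slope over the read window, or its plate-corrected B-score, at least 3 SD from the plate mean, either direction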;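 also: B-score of the F/F0 ratio slope over 7 to 12 s after thallium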
S1P4 antag: blocks the human S1P4 receptor; 220,000 compounds, 0.26% hits; S1P4-expressing cells, antagonist mode, reporter read-out; inhibition, % at 4.98 µM; AID 1510; O95977; in the data active = inhibition above about 29%;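 also: 0% = wells stimulated with agonist and 100% = vehicle wells without agonist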
Target sequence (O95977 whole entry, looked up): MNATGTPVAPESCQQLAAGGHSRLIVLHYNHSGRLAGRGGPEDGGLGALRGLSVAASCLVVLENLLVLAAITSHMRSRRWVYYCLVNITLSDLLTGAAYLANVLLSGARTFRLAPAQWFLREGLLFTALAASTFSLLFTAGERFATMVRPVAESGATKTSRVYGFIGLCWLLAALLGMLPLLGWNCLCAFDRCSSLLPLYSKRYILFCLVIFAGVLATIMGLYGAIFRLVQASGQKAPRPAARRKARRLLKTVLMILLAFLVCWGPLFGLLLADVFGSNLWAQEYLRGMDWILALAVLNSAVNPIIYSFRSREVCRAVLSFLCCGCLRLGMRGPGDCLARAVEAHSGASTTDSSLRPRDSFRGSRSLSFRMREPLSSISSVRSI
Cl transport mod: modulators of human KCC2 chloride dependent transport; KCC2 cells, thallium flux FluoZin-2 fluorescence; B-score of Tl+ flux slope (higher = more flux/activation; lower = inhibition) at 10 µM; 190,000 compounds, 2.2% hits;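 active = thallium flux slope and its plate-corrected score both differing from the plate sample mean at a set confidence after two filtering rounds, in either direction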;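 also: slope of fluorescence scaled to starting intensity during 10 to 20 s after thallium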
S1P4 ag: activates the human S1P4 receptor; O95977; S1P4-expressing cell line, agonist reporter assay; activation, % at 4.98 µM; 220,000 compounds, 0.35% hits; in the data active = activation above about 11%;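 also: 0% = DMSO vehicle and 100% = reference agonist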
KCC2 sec1: KCC2 (human) modulation, secondary assay; shares compounds with Cl transport mod; HEK293-KCC2, thallium flux, FluoZin2 fluorescence; stronger effect = higher value; normalised thallium flux (F/F0 slope) at 10 µM; 3,700 compounds, 15% hits;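 active = thallium flux slope above the same plate's solvent-only control mean plus 3 SD; inconclusive = the two replicate wells disagree; inactive = no significant difference from solvent-only control wells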
KCC2 bumet counter: bumetanide-insensitive thallium flux in KCC2 cells with ouabain, counter-screen | shares compounds with Cl transport mod | HEK293-KCC2 + bumetanide/ouabain, thallium flux FluoZin2; stronger effect = higher value | normalized thallium flux at 10 µM | 3,700 compounds, 49% hits | AID 1714;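 active = thallium entry rate above the same plate's blocked-transporter control wells by more than 3 SD; inconclusive = the two repeat wells disagree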;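 also: raw slope of fluorescence over initial fluorescence between 10 and 20 s after thallium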
KCC2 sec2: confirmation of human KCC2 transport modulators; shares compounds with Cl transport mod; HEK293-KCC2, thallium flux FluoZin2 fluorescence; actives lie on both sides; F/F0 rise rate, 10–20 s post-thallium; normalized thallium flux at 10 µM; 3,700 compounds, 23% hits; AID 1715;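 active = thallium flux slope more than 3 SD above or below the plate's solvent-only control mean, mostly below; inconclusive = the two repeat wells disagreed; inactive = no significant shift from solvent-only controls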;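 also: raw slope with 0.1% DMSO as baseline and bumetanide as block control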
HEK293 Tl flux: acts in parental HEK cells, KCC2 counter-screen. thallium flux rate (normalised fluorescence) at 10 µM. AID 1716. shares compounds with Cl transport mod. 3,700 compounds, 46% hits. HEK293 parental cells, thallium flux FluoZin2, ouabain; baseline-ratio fluorescence slope, 10–20 s after thallium;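 active = thallium flux rate significantly above the same plate's solvent-only control wells, beyond their mean plus 3 SD; inconclusive = the two replicate wells gave conflicting results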
KCC2 retest ouab: KCC2 (human) modulation, ouabain retest; shares compounds with Cl transport mod; HEK293-KCC2, thallium flux FluoZin2 fluorescence; bidirectional: low = inhibitor, high = activator; raw Tl+ flux slope (below DMSO = inhibition, above = activation) at 10 µM; 3,700 compounds, 48% hits; AID 1717;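 active = thallium flux slope beyond 3 SD from same-plate DMSO control mean in most replicates, usually higher, sometimes lower; inconclusive = repeat tests gave conflicting results; inactive = no significant difference from controls in most replicates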;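 also: slope of initial-normalized fluorescence between seconds 10 and 20 after thallium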
HEK293 Tl flux2: acts in parental HEK cells, second KCC2 counter-screen; shares compounds with Cl transport mod; HEK293 parental, thallium flux FluoZin-2 fluorescence slope; thallium flux slope at 10 µM; 3,700 compounds, 33% hits; AID 1718;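 active = thallium flux slope above the same plate's solvent-control mean plus 3 SD in both duplicate wells; inconclusive = duplicate wells that disagreed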;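 also: run without ouabain in cells lacking the KCC2 cotransporter; slope of fluorescence scaled to its starting value between 10 and 20 s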
S1P4 agonist cf: confirmation of human S1P4 receptor agonists | shares compounds with S1P4 ag | S1P4 agonist cell-based reporter assay | activation, % at 4.98 µM | 740 compounds, 7% hits | AID 1523; in the data active = activation above about 12%;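 also: 0% = vehicle and 100% = full reference agonist response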
S1P1 ag: counter-screen for S1P4 agonists: agonists of human S1P1 | shares compounds with S1P4 ag | S1P1 agonist cell-based assay, activation | activation, % at 4.98 µM | 740 compounds, 4% hits; in the data active = activation above about 21%;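 also: 0% = vehicle wells and 100% = reference agonist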
Target sequence (P21453 whole entry, looked up): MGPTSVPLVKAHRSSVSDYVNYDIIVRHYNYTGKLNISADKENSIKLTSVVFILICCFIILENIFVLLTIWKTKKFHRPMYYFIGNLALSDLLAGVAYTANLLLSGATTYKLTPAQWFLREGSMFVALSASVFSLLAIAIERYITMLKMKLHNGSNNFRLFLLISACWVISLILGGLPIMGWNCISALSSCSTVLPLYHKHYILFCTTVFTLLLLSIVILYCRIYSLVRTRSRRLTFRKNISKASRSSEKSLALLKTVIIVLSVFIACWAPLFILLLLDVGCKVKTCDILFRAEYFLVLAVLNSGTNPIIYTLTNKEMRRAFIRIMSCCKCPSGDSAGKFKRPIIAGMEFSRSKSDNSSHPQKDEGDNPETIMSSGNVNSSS
S1P4 antag cf: human S1P4 antagonism, confirmation | 520 compounds, 71% hits | inhibition, % at 4.98 µM | shares compounds with S1P4 antag | S1P4-expressing cell line, antagonist mode, reporter read-out; in the data active = inhibition above about 30%
S1P1 antag: human S1P1 antagonism as S1P4 antagonist counter-screen. shares compounds with S1P4 antag. cell-based S1P1 antagonist counterscreen, inhibition. inhibition, % at 4.98 µM. 520 compounds, 37% hits. AID 1564; in the data active = inhibition above about 40%;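 also: receptor stimulated with S1P near its EC80; 0% = agonist stimulated wells and 100% = vehicle only wells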
* = called active by the depositor.

How did O=C(Cn1nnc2c(cnn2-c2ccc(F)cc2)c1=O)Nc1ccccc1C(F)(F)F do in these assays?
RAM inhibit: 3; S1P3 antag: -12; ROMK mod: 0.32; S1P4 antag: -5; Cl transport mod: -3.9*; S1P4 ag: -1; KCC2 sec1: 0.0073; KCC2 bumet counter: inconclusive; KCC2 sec2: 0.033; HEK293 Tl flux: 0.0071; KCC2 retest ouab: 0.017*; HEK293 Tl flux2: 0.01

What do the screens show for `COc1cc(/C=C(\C#N)C(=O)NC2CCCCC2C)ccc1OS(=O)(=O)c1ccc(C)cc1` (stereo not given)?
RAM inhibit: 4; S1P3 antag: -12; S1P4 antag: 19; Cl transport mod: -0.37; S1P4 ag: 2

How did O=C(Nc1nnc(SCc2ccc(F)cc2)s1)c1ccccn1 do in these assays?
RAM inhibit: -2; S1P3 antag: 14; ROMK mod: -0.0042; S1P4 antag: 31*; Cl transport mod: 44*; S1P4 ag: 0; KCC2 sec1: 0.0066; KCC2 bumet counter: 0.039*; KCC2 sec2: inconclusive; HEK293 Tl flux: 0.036*; KCC2 retest ouab: 0.036*; HEK293 Tl flux2: 0.027*; S1P4 antag cf: 101*; S1P1 antag: 73*

Results for NC(=S)N=Nc1c(O)[nH]c2c(Br)cc(Br)cc12 ?
RAM inhibit: 3; S1P3 antag: -22; S1P4 antag: 4; Cl transport mod: 25*; S1P4 ag: -1; KCC2 sec1: 0.0075; KCC2 bumet counter: 0.027*; KCC2 sec2: 0.04*; HEK293 Tl flux: 0.018*; KCC2 retest ouab: 0.036*; HEK293 Tl flux2: 0.017*

What do the screens show for `COc1cc(NC(=O)Cn2ncc(Cl)c(Cl)c2=O)c(C)cc1[N+](=O)[O-]`?
RAM inhibit: 0; S1P3 antag: -15; ROMK mod: -1.9; S1P4 antag: 93*; Cl transport mod: -5.1*; S1P4 ag: 10; KCC2 sec1: 0.0083; KCC2 bumet counter: 0.0054; KCC2 sec2: 0.033; HEK293 Tl flux: 0.0059*; KCC2 retest ouab: 0.017*; HEK293 Tl flux2: 0.01; S1P4 antag cf: 119*; S1P1 antag: 40*

What do the screens show for `C=COC(=O)c1sc2nc(C)cc(C)c2c1N`?
S1P3 antag: -14; S1P4 antag: -13; Cl transport mod: 1.1; S1P4 ag: 2

What do the screens show for `CCC(C)(C)n1nnnc1C(c1cccnc1)N1CCN(c2cccc(C(F)(F)F)c2)CC1` (stereo not given)?
RAM inhibit: -1; S1P4 antag: -7; Cl transport mod: -3.2*; S1P4 ag: 15*; KCC2 sec1: 0.0068; KCC2 bumet counter: 0.0039*; KCC2 sec2: 0.031; HEK293 Tl flux: inconclusive; KCC2 retest ouab: 0.018; HEK293 Tl flux2: 0.01; S1P4 agonist cf: 0; S1P1 ag: -9

What do the screens show for `Cc1ccc(NC(=O)CN(C)C(=O)CCCN2C(=O)c3ccccc3C2=O)cc1`?
RAM inhibit: -1; S1P3 antag: -10; ROMK mod: 0.0036; S1P4 antag: -6; Cl transport mod: -3.1*; S1P4 ag: 38*; KCC2 sec1: 0.011; KCC2 bumet counter: 0.0072; KCC2 sec2: 0.037; HEK293 Tl flux: 0.0046; KCC2 retest ouab: 0.021; HEK293 Tl flux2: 0.012; S1P4 agonist cf: -2; S1P1 ag: -9

How did O=C(NC(=S)NCC1CCCO1)c1ccccc1[N+](=O)[O-] (stereo not given) do in these assays?
RAM inhibit: 1; S1P3 antag: -3; ROMK mod: -0.61; S1P4 antag: -22; Cl transport mod: 1.1; S1P4 ag: 0

What do the screens show for `COc1ccc(Br)cc1/C=C/C(=O)Nc1ccc2ccccc2c1`?
RAM inhibit: 4; S1P3 antag: -6; ROMK mod: 1.2; S1P4 antag: -6; Cl transport mod: 0.1; S1P4 ag: 0

How did O=C1CN(C(=O)COc2ccc(F)cc2Br)c2ccccc2N1 do in these assays?
RAM inhibit: 2; S1P3 antag: -7; ROMK mod: -0.068; S1P4 antag: 3; Cl transport mod: -0.12; S1P4 ag: 2

How did O=C(CSc1cccc2cccnc12)N/N=C/c1ccc(O)cc1 do in these assays?
S1P3 antag: -3; S1P4 antag: 4; Cl transport mod: 0.84; S1P4 ag: 1

How did N=C1SCC(=O)N1c1ncc(Cc2ccccc2Cl)s1 do in these assays?
RAM inhibit: 3; S1P3 antag: -4; ROMK mod: -0.093; S1P4 antag: 48*; Cl transport mod: 11*; S1P4 ag: 1; KCC2 sec1: 0.011; KCC2 bumet counter: 0.019*; KCC2 sec2: 0.03; HEK293 Tl flux: 0.014*; KCC2 retest ouab: inconclusive; HEK293 Tl flux2: 0.011; S1P4 antag cf: 94*; S1P1 antag: 98*

Results for CC(=O)c1cccc(Nc2c([N+](=O)[O-])c(=O)oc3ccccc23)c1 ?
S1P3 antag: -3; S1P4 antag: -6; Cl transport mod: -0.42; S1P4 ag: 0
